Hit rate of the full screen: of about 200,000 compounds, about 25 (0.01%) were called active. Inconclusive results (about 23%) are left out. The sample holds actives, similar compounds and a random draw of the others, so the mix is not that of the screen. Calls come from the whole dose curve; as a rule, active = well fitted inhibition curve with a large enough effect in the signal ratio, with a control signal flat (not every such curve was filed as active); inconclusive = small, poorly fitted or top-dose-only effect, or effect the other way, or a change in a side signal; inactive = flat fitted curve, though single readings scatter; the % refers to the signal ratio.
Experiment: qHTS Assay for Modulators of Lamin A Splicing
Conditions: HeLa LMNA splicing GFP/RFP minigene ratio, 48 h; series mostly up to 46 µM
Description: NCGC Assay Overview: Hutchinson-Gilford Progeria Syndrome (HGPS) is a pediatric premature aging disease caused by a spontaneous mutation in the lamin A/C (LMNA) gene. The mutation activates a cryptic splice site in the LMNA pre-mRNA which results in production of a pre-lamin A protein that cannot be processed properly. The mutant protein accumulates in the nucleus and negatively affects numerous cellular functions. Correction of the splicing defect in HGPS patient cells using a targeted oligonucleotide (exo11) leads to reversal of the cellular disease phenotypes. To identify small molecule modulators of aberrant LMNA splicing, a homogenous assay was constructed in HeLa cells that used a GFP containing minigene to report on correction of aberrant splicing in lamin A and a RFP (DsRed2) to report on cell viability, uniformity and nonspecific effects on the assay signal. This assay was adapted to laser-scanning microplate cytometry (Acumen, TTP Labtech) where miniaturization of the assay to a 1,536-well plate format was possible. References: Bowen, W. P.; Wylie, P. G. Application of Laser-Scanning Fluorescence Microplate Cytometry in High Content Screening. Assay Drug Dev Technol 2006;4:209-221. Scaffidi P, Misteli T. Reversal of the cellular phenotype in the premature aging disease Hutchinson-Gilford progeria syndrome. Nat.
NCGC Assay Protocol Summary: Reagents/Controls: Stable clones expressing DsRed2 and lamin A-EGFP were generated by Cell and Molecular Technologies in S3 HeLa cells. HeLa cells were prepared for the assay when they were 70-90% confluent. The cells were counted and resuspended in Opti-MEM I (no phenol red; Gibco), 2% FBS, 1% penicillin/ streptomycin (Gibco) at concentration of 120 cells/uL concentration. The suspension was passed through a Falcon basket filter with pore size 40um (Beckton Dickson). Control titrations: column […] 1536-well plate contained a sixteen point titration (1:2 dilutions) in duplicate of ancitabine (Sigma: A8598) beginning at 40 uM final concentration. Column 2 contained a sixteen point titration (1:2 dilutions) of cycloheximide beginning at 1.4 mM final concentration. Column 3 contained ancitabine at 40 uM and column 4 contained was the vehicle control (0.5% DMSO final concentration). Assay Steps: 5 uL of HeLa cells were plated in Aurora LoBase black clear bottom (cyclic-olefin polymer) 1536-well plates at a final density of 600 cells/well. Controls and library compounds were added with a 1536-well pin array using the Kalypsys pin-tool. The plates were then incubated for 48 hrs in a cell-culture incubator (37 °C; 5% CO2, 98% humidity). Following incubation the plates were read on the Acumen Explorer using the 488 nm laser. Data was collected on objects between 10 and 100 um in size. Cell objects were defined by a 15 um width x 10 um depth filter. The ratio of the total object intensity in PMT1 (500-530 nm emission; GFP) over PMT3 (575-640 nm emission; RFP) was calculated for analysis. Keywords: NIH Roadmap, MLSCN, MLI, MLSMR, qHTS, NCGC, lamin A, Progeria, RNA splicing.
% is set by controls: 0 for no effect and ±100 for the full control effect.

Ratio change, negative = inhibition, inactive:
CCOC(=O)c1c(-c2cccc(N)c2)cn2ccccc12, CC(=O)N1CCCc2ccc(NS(=O)(=O)c3ccc(F)cc3F)cc21, COc1ccc(N(CC(=O)NC2CCCC2)C(=O)CS(=O)CC(=O)Nc2ccc3c(c2)OCO3)cc1 (stereo unspecified), CC(C)C(=O)Nc1ccc2oc(=O)ccc2c1, O=C(CSc1nnc2ccc(-c3ccncc3)nn12)N1CCCCC1, COc1ccc(C(=O)OCC(=O)NCC2CCCO2)cc1[N+](=O)[O-] (stereo unspecified), Cc1ccc2c(c1)C1CN(C)CCC1N2C(=S)Nc1ccc(OC(F)F)cc1 (stereo unspecified), Cc1cccc(C)c1NC(=S)N(Cc1cccnc1)Cc1ccccc1Cl 17.6% [at 9.22 µM], Cc1ccc([N+](=O)[O-])c(OCCCNCC(C)O)c1 (stereo unspecified), COc1ccc(-c2cn3cccnc3n2)cc1, Cc1ccc(SCC(=O)Nc2ccc3oc(-c4ccccc4F)nc3c2)cc1, N#Cc1c(NC(=O)C2CC(Cl)=CCC2C(=O)O)sc2c1CCCCC2 (stereo unspecified), COc1c(C=O)c(CCN(C)C(=O)c2ccc(F)cc2)cc2c1OCO2, O=C1COc2ccc(C(=O)COC(=O)C3CC(O)CN3S(=O)(=O)c3ccc(Cl)cc3)cc2N1 (stereo unspecified), CCOC(=O)c1sc(=NC(=O)/C=C/c2cccs2)n(C)c1C 2.93% [at 9.22 µM], CN(C)S(=O)(=O)N1CCN(c2ccc([N+](=O)[O-])cc2)CC1 10.9% [at 9.22 µM], CCCN(CCC)CCCNC(=O)CNC(=O)c1nn(-c2ccc(OC)cc2)c(=O)c2ccccc12, CCc1cccc(NC(=O)CN(C)S(=O)(=O)c2ccc3[nH]c4c(c3c2)CCCC4)c1, Cc1onc(-c2ccccc2)c1C(=O)Nc1ccccc1C#N, COC(=O)CCC(=O)N1CCCC(CO)(Cc2ccccc2)C1 (stereo unspecified), CCCCCN(C(=O)NC(=O)Nc1cccc(C)c1C)S(C)(=O)=O, COCCN(C(=O)c1ccccc1F)c1c(N)n(Cc2ccccc2)c(=O)[nH]c1=O, CC(=O)c1sc(NC(=O)C2=NN(c3ccccc3)C(=O)CC2)nc1C, C/C(CC(=O)Nc1ccc(C)cc1C)=N\NC(=O)C(C)C, COc1ccc(NC(=O)N2CCCn3nc(C)cc32)cc1OC, CCN(CC)c1nn2c(=O)c(C(=O)NCCc3ccccc3)cnc2s1, Cc1ccc(COc2ccc(C(=O)NN)cc2)cc1, CCCNC(=O)CCC(=O)N1Cc2ccccc2Oc2ncccc21, Cc1ccc(Cl)cc1N1CCN(C(=O)c2cnc3c(-c4ccc(F)cc4)c(C)nn3c2C)CC1, O=C(CCC(=O)N1CCCC1)Nc1ccc([N+](=O)[O-])cc1, COCCCNC(=S)NCCNc1nc2cc(C)c(C)cc2cc1C#N, COc1cc(C(=O)Nc2cc(C(F)(F)F)ccc2-n2cncn2)cc(OC)c1OC, CCOc1ccccc1/C=N/NC(=O)CNC(=O)COc1ccccc1, CCOCCc1nn2c(=O)cc(COC(=O)CNC(=O)c3ccc(C(C)(C)C)cc3)nc2s1, Cc1ccc(NC(=O)CNCc2ccccn2)cc1S(=O)(=O)N(C)C, Cc1cc(C)cc(OCC(=O)O/N=C(\N)Cc2ccc([N+](=O)[O-])cc2)c1, Cc1ccc(C2CC(c3cccc(NS(C)(=O)=O)c3)=NN2S(C)(=O)=O)cc1 (stereo unspecified) -2.59% [at 9.22 µM], Cc1ccc(S(=O)(=O)CC(=O)Nc2c(C)n(C)n(-c3ccccc3)c2=O)cc1, O=C(Nc1ccc(C(=O)OCc2cc(=O)n3nc(C4CC4)sc3n2)cc1)c1ccc(F)cc1, O=C(Nc1nnc(S(=O)(=O)N2CCOCC2)s1)c1cccc(Br)c1, CSc1nc2c(c(=O)[nH]1)C(c1cccc(Cl)c1Cl)CC(=O)N2 (stereo unspecified) -8.67% [at 9.22 µM], COc1ccc(C(C)=O)cc1CSc1nc2nc(C)cc(C)n2n1, COc1ccccc1NC(=O)C1=C(C)Nc2nc(SCC(=O)c3ccc(C)cc3)nn2C1c1ccccc1C (stereo unspecified), CCOC(=O)Cn1c(=O)n(-c2ccccc2OC)c2nc(-c3cccc(F)c3)nc(C(N)=O)c21, CC(=O)c1ccc(NC(=O)CSc2nc(-c3ccccc3F)nc3c2c(=O)n(C)c(=O)n3C)cc1, CC(C)CCN(C(=O)Nc1ccc(Cl)c(Cl)c1)C(C)c1cccs1 (stereo unspecified), COc1ccc(NC(=O)c2ccccc2CC[N+](=O)[O-])cc1, CCc1ccc(C2C(C(=O)Nc3ccccc3)=C(C)Nc3c(C(=O)Nc4ccc(C)cc4)cnn32)cc1 (stereo unspecified), N#C/C(=C(\O)C(F)(F)F)c1nnc2n1CCCCC2, COc1cccc(NC(=O)CS(=O)(=O)c2cn(CC(=O)N3CCOCC3)c3ccccc23)c1 10.8% [at 9.22 µM], Cc1csc(CN(C)C(=O)CC2C(=O)NCCN2CC(C)(C)C)n1 (stereo unspecified)
